Assay results as given in PubChem BioAssay.
Values without a mark were called inactive. Active and inactive are the calls of the source.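 The calls were made as follows, unless noted: active = mean inhibition over 43.08%, the solvent-only control mean plus 3 SD; inactive = the rest.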

How the values were obtained:
[1] = molecular target: Nuclear receptor coactivator 3 (Homo sapiens) (UniProt Q9Y6Q9); experiment: SRC3 coactivator transcriptional activity inhibitors, confirmation, cell-based, luminescence, quadruplicate (AID 588792); settings: HEK293 GAL4-SRC3 luciferase reporter, at 3.6 µM, stronger effect = higher value;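 also: 0% = DMSO treated cells and 100% = gossypol at 36 µM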
Chain of Nuclear receptor coactivator 3 (Homo sapiens) (Q9Y6Q9 whole entry, looked up, the tested form may be a part): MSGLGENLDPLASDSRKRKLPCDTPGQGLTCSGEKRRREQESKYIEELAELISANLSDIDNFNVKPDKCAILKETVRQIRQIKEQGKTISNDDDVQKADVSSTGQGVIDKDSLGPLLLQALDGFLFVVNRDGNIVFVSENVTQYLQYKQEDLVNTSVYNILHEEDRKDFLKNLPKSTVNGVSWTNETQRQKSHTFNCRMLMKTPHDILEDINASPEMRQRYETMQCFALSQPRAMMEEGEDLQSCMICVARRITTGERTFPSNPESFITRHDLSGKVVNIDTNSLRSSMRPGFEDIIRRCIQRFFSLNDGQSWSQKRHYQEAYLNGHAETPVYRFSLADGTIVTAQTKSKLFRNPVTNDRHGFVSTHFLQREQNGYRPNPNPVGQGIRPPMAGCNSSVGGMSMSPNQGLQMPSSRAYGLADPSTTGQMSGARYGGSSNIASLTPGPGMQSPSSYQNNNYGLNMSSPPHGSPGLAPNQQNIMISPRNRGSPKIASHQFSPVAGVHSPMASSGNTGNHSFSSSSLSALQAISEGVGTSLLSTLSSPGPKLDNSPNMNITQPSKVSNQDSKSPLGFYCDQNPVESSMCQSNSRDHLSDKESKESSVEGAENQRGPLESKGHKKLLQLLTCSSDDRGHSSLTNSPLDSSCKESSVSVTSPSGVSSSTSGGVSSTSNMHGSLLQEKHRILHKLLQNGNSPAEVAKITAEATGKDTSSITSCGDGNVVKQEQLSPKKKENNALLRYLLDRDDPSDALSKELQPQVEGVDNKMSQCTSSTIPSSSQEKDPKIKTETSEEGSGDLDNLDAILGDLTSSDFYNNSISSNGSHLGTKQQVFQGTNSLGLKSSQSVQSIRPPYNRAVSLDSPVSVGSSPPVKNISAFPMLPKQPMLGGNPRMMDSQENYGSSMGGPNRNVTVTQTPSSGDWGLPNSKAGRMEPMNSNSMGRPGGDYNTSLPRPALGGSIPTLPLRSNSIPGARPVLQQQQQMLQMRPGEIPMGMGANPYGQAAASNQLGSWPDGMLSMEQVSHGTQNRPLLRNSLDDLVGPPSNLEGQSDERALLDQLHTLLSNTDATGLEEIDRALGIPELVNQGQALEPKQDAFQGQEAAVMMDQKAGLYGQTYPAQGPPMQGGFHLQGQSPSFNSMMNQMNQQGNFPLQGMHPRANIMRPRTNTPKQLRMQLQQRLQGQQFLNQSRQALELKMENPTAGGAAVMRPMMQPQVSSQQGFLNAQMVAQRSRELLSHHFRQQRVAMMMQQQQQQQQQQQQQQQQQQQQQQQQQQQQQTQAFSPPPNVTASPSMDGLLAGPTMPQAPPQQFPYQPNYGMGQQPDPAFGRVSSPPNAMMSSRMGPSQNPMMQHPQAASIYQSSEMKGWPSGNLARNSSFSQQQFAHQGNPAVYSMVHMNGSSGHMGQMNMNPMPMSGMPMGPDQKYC

[2] = tested on: transactivating tegument protein VP16 (Human herpesvirus 1), Gal4-VP16 luciferase reporter; experiment: VP16 transactivation inhibitors, counter-screen for SRC3 inhibitor project, cell-based, luminescence, high throughput (AID 588794; in the data active = inhibition above about 30%); settings: mammalian cells, VP16-driven luciferase reporter luminescence; at 3.6 µM; stronger effect = higher value
[3] = molecular target: Nuclear receptor coactivator 1 (Homo sapiens) (UniProt Q15788); experiment: SRC1 coactivator transcriptional activity inhibitors, confirmation, cell-based, luminescence, quadruplicate (AID 588820;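 active = mean inhibition above 46.68%, the untreated control wells mean plus 3 SD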;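 also: 0% = DMSO wells and 100% = gossypol 36 µM treated wells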); settings: HEK293 GAL4-SRC1 luciferase reporter, at 3.6 µM, stronger effect = higher value
Chain of Nuclear receptor coactivator 1 (Homo sapiens) (Q15788 whole entry, looked up, the tested form may be a part): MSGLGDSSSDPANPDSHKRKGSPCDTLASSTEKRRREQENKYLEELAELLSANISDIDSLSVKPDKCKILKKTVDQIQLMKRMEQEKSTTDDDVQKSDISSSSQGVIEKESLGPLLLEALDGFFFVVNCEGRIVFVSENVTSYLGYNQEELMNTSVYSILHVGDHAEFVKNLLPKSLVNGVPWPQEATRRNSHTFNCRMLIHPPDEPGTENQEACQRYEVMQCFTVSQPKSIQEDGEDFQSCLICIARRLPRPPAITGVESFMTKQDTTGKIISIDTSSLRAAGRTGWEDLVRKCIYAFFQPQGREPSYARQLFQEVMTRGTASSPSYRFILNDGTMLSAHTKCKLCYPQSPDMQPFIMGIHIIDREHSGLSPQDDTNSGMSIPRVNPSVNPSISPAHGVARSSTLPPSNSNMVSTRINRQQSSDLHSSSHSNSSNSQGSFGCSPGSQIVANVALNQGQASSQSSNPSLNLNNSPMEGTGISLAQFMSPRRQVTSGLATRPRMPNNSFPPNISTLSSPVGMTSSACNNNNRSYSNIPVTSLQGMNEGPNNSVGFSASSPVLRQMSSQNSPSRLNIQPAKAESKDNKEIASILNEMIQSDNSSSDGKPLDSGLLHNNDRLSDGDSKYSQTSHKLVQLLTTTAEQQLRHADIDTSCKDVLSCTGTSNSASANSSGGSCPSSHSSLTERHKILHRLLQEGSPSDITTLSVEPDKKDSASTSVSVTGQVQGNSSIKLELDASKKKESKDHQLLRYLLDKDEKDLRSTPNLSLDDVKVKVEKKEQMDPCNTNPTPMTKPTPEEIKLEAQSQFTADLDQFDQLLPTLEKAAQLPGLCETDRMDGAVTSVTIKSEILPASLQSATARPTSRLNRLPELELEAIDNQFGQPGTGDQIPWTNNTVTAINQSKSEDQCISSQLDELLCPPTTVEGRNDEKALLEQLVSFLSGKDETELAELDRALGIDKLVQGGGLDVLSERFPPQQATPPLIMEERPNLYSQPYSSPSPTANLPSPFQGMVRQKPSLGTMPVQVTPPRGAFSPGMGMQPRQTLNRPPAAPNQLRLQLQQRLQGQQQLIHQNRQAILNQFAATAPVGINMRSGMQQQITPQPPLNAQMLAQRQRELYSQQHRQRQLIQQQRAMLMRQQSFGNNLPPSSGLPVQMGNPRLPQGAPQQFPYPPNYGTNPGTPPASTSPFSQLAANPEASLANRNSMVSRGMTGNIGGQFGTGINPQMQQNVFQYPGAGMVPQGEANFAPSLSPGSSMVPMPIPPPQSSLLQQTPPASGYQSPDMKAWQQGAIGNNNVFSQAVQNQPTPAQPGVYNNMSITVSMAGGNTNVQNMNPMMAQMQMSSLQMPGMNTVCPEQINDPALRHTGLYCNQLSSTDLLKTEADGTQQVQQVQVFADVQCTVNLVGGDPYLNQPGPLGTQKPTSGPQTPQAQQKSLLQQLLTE

[4] = VP16 transactivation inhibitors, counter-screen for SRC1 inhibitor project, cell-based, luminescence, high throughput (AID 588824; in the data active = inhibition above about 25%); settings: cell-based VP16 transactivation luciferase luminescence; at 3.6 µM; stronger effect = higher value

Compound	inhibition [1]	inhibition [2]	inhibition [3]	inhibition [4]
CN1CCN(S(=O)(=O)c2ccc(Sc3nnnn3-c3ccccc3)c([N+](=O)[O-])c2)CC1	24.5%	2.52%	–	–
CN1CCN(Cc2cc(COCc3ccccc3)c3cccnc3c2O)CC1	20.5%	31% (active)	–	–
CCOc1c(Br)cc(CNC2CCCCCCC2)cc1OC	-5.01%	-0.26%	–	–
Cc1c(Cl)cccc1NC(=O)CCC(=O)N/N=C/c1ccc[nH]1	13.6%	14.5%	–	–
O=C(N/N=C/c1cc(Br)ccc1OC(=O)c1ccc(Br)cc1)c1ccncc1	20.5%	28%	–	–
COc1ccccc1N(CC(=O)N/N=C/c1c(O)ccc2ccccc12)S(C)(=O)=O	34.2%	41.2% (active)	–	–
Cc1cccc(N2CCN(C(=O)C3CCN(c4ncnc5c4nc4n5CCCCC4)CC3)CC2)c1C	-4.11%	11.5%	–	–
CS(=O)c1nc(-c2ccc(Br)cc2)cc(-c2ccccc2)c1C#N (centres undefined)	43.9% (active)	26.6%	–	–
Cc1nc2c(-c3ccc(F)cc3)cnn2c(N)c1-c1ccc(F)cc1	12%	9.51%	–	–
CCC(=O)N1CCN(c2ccnc3cc(Cl)ccc23)CC1	29.1%	9.02%	–	–
CC(C)[C@@H]1CC[C@@H](C)C[C@H]1OC(=O)C[n+]1cc(-c2ccc(Cl)cc2)n2c1CCCCC2	10.3%	20.6%	–	–
COC(=O)c1sc(NC(=O)c2cc(-c3ccccc3)nc3ccccc23)c(C#N)c1C	5.32%	38.6% (active)	–	–
Cc1c(Cl)cccc1NC(=O)Nc1ccccc1C(N)=O	29.1%	27.1%	–	–
COCC(C)NS(=O)(=O)c1ccc(C(=O)NC(Cc2ccccc2)c2ccccc2)cc1 (centres undefined)	17.7%	0.32%	–	–
CCn1cc(C(=O)NCc2ccco2)c(=O)c2cc(S(=O)(=O)N3CCCCCC3)ccc21	20%	23.5%	–	–
COc1ccc(CNC(=O)COC(=O)c2cc(-c3ccc(Cl)s3)nc3ccccc23)cc1	-14.9%	-13.6%	–	–
O=C(CCN1CCN(c2ccccc2)CC1)Nc1ccc(Cl)cc1	3.39%	1.2%	–	–
COc1ccc(-c2cc(C(=O)N3CCN(c4ncccn4)CC3)c3ccccc3n2)c(OC)c1	0.79%	-9.7%	–	–
CC1CC(C)CN(c2nc(NCc3ccco3)nc(N)c2[N+](=O)[O-])C1 (centres undefined)	9.73%	9.4%	–	–
Cc1ncoc1C(=O)NC1CCCc2c1cnn2-c1ccc(C(C)(C)C)cc1 (centres undefined)	-0.26%	41.8% (active)	–	–
COc1cccc(/C=N/Nc2cc(-n3nc(C)cc3-c3ccccc3)ncn2)c1O	28.9%	-9.27%	–	–

Compound	inhibition [1]	inhibition [2]	inhibition [3]	inhibition [4]
FC(F)(F)c1cccc(-c2nc3nc(Cl)c(Cl)nc3[nH]2)c1	-12%	31.5% (active)	–	–
Cc1cc(C)c2nc(C(F)(F)F)c(C#N)c(N)c2c1	45.1% (active)	31.6% (active)	–	–
O=S(=O)(c1ccccc1)c1nc(Nc2cccc(O)c2)sc1Cl	-4.35%	0.89%	–	–
C=C(C)COc1ccc(-c2[nH]ncc2-c2ccc(OC)cc2)c(O)c1	7.89%	14.5%	–	–
CCOC1=C2CN(S(=O)(=O)c3ccc(C)cc3)[C@H](c3ccc(CC)cc3)C[C@@H]2N(S(=O)(=O)c2ccc(C)cc2)[C@H](c2ccccc2)C1	10.9%	35.4% (active)	–	–
COc1ccc(/C=C/C(=O)C23CC4CC(CC(C4)C2)C3)cc1CN1CCOCC1	22.6%	6.66%	–	–
CCc1nc2ccccc2c(=O)n1NCCc1ccccc1	-4.18%	2.67%	–	–
O=C(NCCc1cn2ccccc2n1)c1cc(COc2ccc3ncccc3c2)on1	-5.01%	18.4%	–	–
O=C(CC12CC3CC(CC(C3)C1)C2)Nc1nncs1	15.4%	19.6%	–	–
Cc1ccc(NS(=O)(=O)c2ccc(OCC(=O)NCc3ccncc3)cc2)cc1	8.87%	6.6%	–	–
O=C(N/N=C\c1c(O)ccc2ccccc12)c1ccc(Cn2cccn2)o1	49.1% (active)	39.5% (active)	–	–
Cc1ccc(-n2c(Cl)c(Cl)nc(Cl)c2=O)cc1	45.3% (active)	17.9%	–	–
CCOC(=O)C1CCCN(c2c(NCCCN(C)c3ccccc3)c(=O)c2=O)C1 (centres undefined)	-9.14%	-3.6%	–	–
CCc1ccc(NC(=O)c2cnc(N3CCN(c4ccccn4)CC3)c3ccccc23)cc1	18.1%	42% (active)	–	–
COc1ccccc1C(CNc1ccc(S(=O)(=O)N2CCCC2)cc1[N+](=O)[O-])N(C)C (centres undefined)	23.9%	24.9%	–	–
Cc1ccccc1NC(=O)C(=Cc1ccc(C(=O)O)cc1)C(=O)Nc1ccccc1C	27.8%	43.2% (active)	–	–
CCN(CC(=O)Nc1ccc(OC)cc1)C(=O)CSCC(=O)Nc1cc(C)on1	5.34%	5.42%	–	–
CN1CCCC(n2nc(Cc3ccc(Cl)cc3)c3ccccc3c2=O)CC1 (centres undefined)	10.3%	2.25%	–	–
COc1ccc(-c2cc(C(=O)NNC(=S)NC(=O)c3c(-c4ccccc4)noc3C)[nH]n2)cc1	6.16%	-3.86%	–	–
CCOc1ccc(/C=N/OCC(=O)NCc2ccc3c(c2)OCO3)cc1OC	-12.6%	-5.41%	–	–
O=C(CCl)Nc1cccc(-c2cnc3ccccc3n2)c1	33.5%	13.8%	–	–

Compound	inhibition [1]	inhibition [2]	inhibition [3]	inhibition [4]
CCOc1cc(N2CCOCC2)c(OCC)cc1NC(=O)c1cc(-c2ccco2)nc2ccccc12	17.5%	8.51%	–	–
COc1ccccc1NC(=O)Nc1nnc(Cc2ccc(F)cc2)s1	3.85%	9.25%	–	–
Cc1nn(Cc2ccc(Cl)cc2)c(C)c1NC(=O)c1cc(-c2ccc3c(c2)OCO3)on1	15.2%	50.3% (active)	29.5%	54.1% (active)
O=[N+]([O-])c1cccc(C=NNc2ccc3ccccc3n2)c1O	-4.77%	-23.2%	-90.4%	-49.2%
O=C(Nc1c(-c2ccccc2)[nH][nH]c1=O)c1cccc(C(F)(F)F)c1	15.3%	6.35%	22%	0.94%
COc1ccc(-c2ncncc2-c2ccccc2)c(O)c1	27%	17.1%	35%	14.7%
COc1ccccc1N(C(=O)CCl)c1cn(C(C)=O)c2ccccc12	52.2% (active)	27%	27.2%	18.7%
CCC(=O)c1ccc(Oc2nc3c(c(=O)n(C)c(=O)n3C)n2CC)cc1	26.3%	19.6%	29.4%	20.9%
COc1cccc(CN(C)C(=O)c2ccc(OCC(=O)Nc3cccc(C(F)(F)F)c3)c(OC)c2)c1	14.8%	34% (active)	6.82%	35.6% (active)
Cc1ccc(-c2cc3c(N=O)c4ccccc4c-3n[nH]2)cc1	66.2% (active)	59.7% (active)	30.2%	53% (active)
CNC(=O)c1ccc(NC(=O)C2CCN(c3ncnc4sc(C)c(C)c34)CC2)cc1	51.6% (active)	35.5% (active)	48.7% (active)	30% (active)
COc1cccc(CNc2ncnc3ccc(-c4c(C)noc4C)cc23)c1	36.6%	1.06%	19.3%	-7.49%
O=C(Nc1nc(-c2ccc(F)c(F)c2)cs1)c1ccc(OCC2CCCO2)cc1 (centres undefined)	7.06%	36% (active)	5.41%	39.4% (active)
CC1CCN(Cc2c(C(=O)N/N=C/c3ccccc3O)nnn2-c2nonc2N)CC1	57.7% (active)	41.1% (active)	64.4% (active)	56.8% (active)
CCCCCCCCCCCCCCCC[n+]1cccc2ccccc21	44.9% (active)	69.2% (active)	39.9%	76% (active)
CN([C@@H](Cc1ccc(OS(=O)(=O)c2cccc3cnccc23)cc1)C(=O)N1CCN(c2ccccc2)CC1)S(=O)(=O)c1cccc2cnccc12	-2.66%	30.3% (active)	-4.42%	31.2% (active)
CC(C)n1cnc2c(NCc3ccccc3)cc(N[C@H](C)CO)cc21	16.4%	87.3% (active)	35.6%	8.74%
O=C(C=P(c1ccccc1)(c1ccccc1)c1ccccc1)c1ccccc1-c1ccccc1C(=O)C=P(c1ccccc1)(c1ccccc1)c1ccccc1	60.6% (active)	83.9% (active)	24.4%	82.8% (active)
CN(Cc1c(C(=O)N/N=C/c2cccc(F)c2)nnn1-c1nonc1N)C1CCCCC1	-12.4%	3.59%	6.95%	-3.15%
Cc1sc2ncnc(N3CCC(C(=O)Nc4ccccc4C(C)(C)C)CC3)c2c1C	35.8%	27.6%	41.9%	29.7% (active)
CCn1ccnc1CN(C)Cc1cn[nH]c1-c1ccc(OC)c(F)c1	36.8%	26.1%	34.3%	28% (active)
